From PubChem BioAssay
The full list was thinned out, with hits kept by preference.
HBB splice mod = modulators of hemoglobin beta chain splicing; HBB splicing reporter cell assay, activation; EGFP reporter with mutant IVS2-654 intron; response scale: normalised to 500 nM splice-correcting PNA; Potency, µM (top dose mostly 46.1 µM), inactives show at the top dose activation, most hits filed as activators; 0.06% of 65,000 active; further: potency means the concentration at half of the fitted maximal effect; 0% is about no effect
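Compounds were applied for 2 days to HeLa EGFP-654 cells, 500/well in Optimem with 2% FCS. The reporter's EGFP is disrupted by mis-splicing of beta-globin intron IVS2-654. Readout: summed well GFP fluorescence from 488 nm laser scanning; reference was 500 nM antisense […] 654 PNA.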
Imprint erasure = induces erasure of genomic imprints in mouse ES cells; 0.02% of 110,000 active; mouse ES Peg3-LacZ reporter, beta-gal luminescence, 40 h; Potency, µM (titrated, usually from 60.7 µM), without a hit: top-dose activity change, positive = activation, actives largely listed as activators; AID 1948; further: potency means the concentration at half of the fitted maximal effect
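Each well holds 300 Peg3LacZ-Neo (maternal) female ES cells incubated 40 h at 37C, 5% CO2. LacZ is measured by BetaGlo luminescence, with AC50 and maximum efficacy derived from dose-response curves.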
IkB signaling = suppresses IkB signaling in ABC-DLBCL reporter cells; 0.04% of 110,000 active; ABC-DLBCL IkBa-CBG/CBR dual luciferase ratio, 4 h; response scale: scaled: untreated 0%, proteasome inhibitor 100%; Potency, µM (doses to about 57.1 µM), without a hit: at the highest dose IkBa stabilization activation; active means well fitted curve in the direction sought with a large enough effect in the signal ratio, not every such curve was filed as active; inconclusive means small, poorly fitted or top-dose-only effect, or a change in a side signal; the % refers to the signal ratio;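 further: potency means the concentration at half of the fitted maximal effect; the direction sought is a rising ratio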
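Curves were fitted separately to fusion (green), unfused (red) and ratio luminescence, then classed by r2, magnitude and activity. Cells: OCI-Ly3, 4 h compound plus doxycycline at 37C; 10 uM MG-132 defined full response.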
Epigenetic mod = derepresses silenced GFP locus in mouse C127i cells | Potency, µM (highest dose often 46.1 µM), inactives show at the top dose GFP derepression (activation) | 0.09% of 68,000 active | mouse C127i GFP locus derepression, cytometry, 30 h; further: % of control where 0% means no effect
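Read-out is the number of GFP-positive cells, scored as fluorescent objects 20 to 120 um wide, reflecting derepression of a silenced CMV-GFP reporter in murine C127i cells after 30 h compound exposure at 37 C.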
CRE-bla Fsk = CRE-bla signaling modulation under forskolin stimulation | CHO CRE-bla reporter (cAMP response element driving beta-lactamase), forskolin EC10, beta-lactamase ratio | Potency, µM (series often up to 38.2 µM), inactives show top-dose activity change, negative = inhibition, most hits filed as activators | 2.5% of 71,000 active | AID 662; active means well fitted activation curve with a large enough effect in the signal ratio, with a control signal flat, not every such curve was filed as active; inconclusive means small, poorly fitted or top-dose-only effect, or effect the other way, or a change in a side signal; the % refers to the signal ratio; further: potency means the concentration at half of the fitted maximal effect; % of control where 0% means no effect
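CRE-bla CHO reporter cells treated with compound titration plus EC10 NKH 477 (water-soluble forskolin), incubated 3 h at 37 °C; CCF4 loading 2 h at room temperature, 460/530 nm emission ratio read, AC50 values derived for positive or negative modulators.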
* = called active by the depositor; ? = inconclusive; nt = no result shown; ! = not confirmed by another sample; [ ] = dose if it differs, or a comment. Unless noted, the call rests on the fitted dose curve; in most records, active means well fitted curve in the direction sought with a large enough effect; inconclusive means small, poorly fitted or top-dose-only effect, or another doubt; inactive means no such curve, though single readings can be large; an effect the other way counts as inactive or inconclusive.

SMILES | HBB splice mod | Imprint erasure | IkB signaling | Epigenetic mod | CRE-bla Fsk
COc1ccc(N(Cc2cc3cccc(C)c3[nH]c2=O)C(=O)c2cccc(Cl)c2)cc1 | nt | -38%[10.9 µM] | 1% | nt | nt
CCOc1ccc(NCC2CCOC(C)(C)C2)cc1 (centres undefined) | -1% | -5% | 2% | 3% | 3.2µM*
COc1cccc(NC(=O)Cn2nnc(-c3nc(-c4ccccc4)no3)c2N)c1 | nt | -11%[10.9 µM] | ? | nt | nt
Cc1coc2c(C)c3oc(=O)c4c(c3cc12)CCC4 | 0% | 3% | -3% | -6% | ?
Cc1nn(-c2ccccc2)c2sc(C(=O)OCn3nnc4ccccc4c3=O)cc12 | 0%[57.5 µM] | 14% | -1% | -1% | 1%
CCCOc1ccc(CNC(=O)C(CC)n2nc(C)c3sc4ccccc4c3c2=O)cc1 (centres undefined) | nt | -11%[10.9 µM] | -2% | nt | nt
COc1ccc(NC(=O)C(C)n2c(C)c3cnn(-c4ccccc4)c(=O)c3c2C)cc1Cl (centres undefined) | nt | -5%[10.9 µM] | 0% | nt | nt
CCOc1ccc(Nc2sc(C(=O)c3ccc4c(c3)OCO4)c(N)c2S(=O)(=O)c2ccc(C)cc2)cc1 | nt | -5%[10.9 µM] | -2% | nt | nt
CN(C)c1ncc2nc(-c3ccccc3)c(=O)n(C[C@H]3CCCO3)c2n1 | 0% | ? | -4%[11.4 µM] | 5%[9.22 µM] | 4µM*
COc1ccccc1N1CCN(C(=O)c2cc3c(=O)n(Cc4ccco4)ccc3nc2C)CC1 | nt | 8%[10.9 µM] | 0% | nt | nt
CS(=O)(=O)N1CCCC(C(=O)NCc2ccccc2Cl)C1 (centres undefined) | -1% | -7% | 0% | -3% | 8%
COC(=O)Cc1c(C)c2ccc(OC(=O)c3ccco3)cc2oc1=O | 0% | -15% | 1% | 4% | 10µM*
CC(=O)c1cccc(NC(=O)c2cc(-c3ccc(Cl)s3)nc3ccccc23)c1 | nt | -8%[10.9 µM] | ? | nt | nt
COC(=O)c1ccc(NC(=O)CSc2ncc3c(n2)-c2cc(Cl)ccc2N(Cc2ccccc2)S3(=O)=O)cc1 | nt | ? | 4% | nt | nt
CCOC(=O)C1=C(CS(=O)(=O)c2ccc(F)c(C)c2)NC(=O)NC1c1ccccc1OC (centres undefined) | nt | -12%[10.9 µM] | ? | nt | nt
CN(C)CCC(=O)[C@@]1(O)CC[C@H]2[C@H]3CC=C4C[C@@H](O)CC[C@]4(C)[C@H]3CC[C@]21C | 3%[9.22 µM] | -28%[10.9 µM] | 5µM* | ? | -11%[7.6 µM]
CCOC(=O)C1=C(C)NC(C)=C(C(=O)OC)[C@@H]1c1cccc(Cl)c1Cl | -1%[20.6 µM] | 8%[16.8 µM] | 0%[25.6 µM] | -2%[20.6 µM] | ?
O=C(c1ccc(Cl)s1)N1CCN(c2ccccc2)CC1 | 0% | -7% | 3% | nt | 13µM*
COC(=O)c1sccc1NC(=O)c1ccoc1C | 1% | 1% | -4% | 5% | 10µM*
O=C(Nc1ccc(OCc2cc(=O)n3ccccc3n2)cc1)c1ccccc1Cl | nt | -6%[10.9 µM] | 2% | nt | nt
Fc1ccc2nc3[nH]c4ccccc4c3nc2c1 | 4%[0.369 µM] | -65% | -4% | 0% | 7.9µM*
COc1ccccc1NC(=O)CSc1nc(O)c(C/C=C/c2ccccc2)c(=O)[nH]1 | nt | -2%[10.9 µM] | ? | nt | nt
CCC(=O)Nc1ccc(CC)cc1-c1nc2ccccc2n(CC(=O)Nc2ccccc2C)c1=O | nt | -8%[10.9 µM] | ? | nt | nt
Cn1c(=O)c(-c2ccc(F)cc2)nc2cnc(Nc3ccccc3)nc21 | 0% | -2% | 0%[11.4 µM] | 0%[9.22 µM] | 0.63µM*
Cc1ccc(NC(=O)[C@@H](c2ccccc2)N2Cc3ccccc3C2=O)cc1F | nt | 6%[10.9 µM] | 1% | nt | nt
SMILES | HBB splice mod | Imprint erasure | IkB signaling | Epigenetic mod | CRE-bla Fsk
O=c1cnc2cncnc2n1Cc1ccccc1 | ? | -21% | 3%[11.4 µM] | 0%[9.22 µM] | ?
N#Cc1c(-c2ccccc2)cc(C2CC2)nc1N | -1% | -4% | -4% | 0% | 2µM*
N=c1c(C(=O)NCc2ccc(F)cc2)cc2c(=O)n3ccccc3nc2n1CC1CCCO1 (centres undefined) | 0%[57.5 µM] | -5% | -2% | 5% | 2µM*
O=C(Nc1cc(F)ccc1F)C1CCN(C(=O)c2cnn(-c3ccccc3)c2-n2cccc2)CC1 | nt | -10%[10.9 µM] | ? | nt | nt
COc1c2occc2cc2ccc(=O)oc12 | 11% | -4% | -6% | 0% | 16µM*!
CCOCCCNC(=O)c1cc2c(=O)n3cccc(C)c3nc2n1C | 1% | -20% | 4% | nt | 0.25µM*
Cc1cc(Nc2ccc(C(C)C)cc2)n2ncnc2n1 | -2% | -18% | 3% | 0% | ?
CCCN(CCC)C(=O)CSc1nc2n[nH]c(C)c2c(=N)n1-c1ccc(OC)cc1 | 0% | -21% | ? | -1% | 1.6µM*
Cc1ccc(OCCN2CCN(C(=O)CCC(=O)Nc3nnc(C(C)C)s3)CC2)cc1 | -3% | -52% | -3% | 0% | -7%
N#CCCn1c(=O)c(-c2ccc(F)cc2)nc2cnc(N3CCOCC3)nc21 | 5% | 1% | -1%[11.4 µM] | 3%[9.22 µM] | 0.4µM*
COc1ccc(C)cc1NC(=O)CSc1nnc(-c2ccccn2)n1Cc1ccco1 | -1% | -28% | ? | 3% | 1.6µM*
COc1ccccc1NC(=O)CSc1nnc(-c2ccco2)n1Cc1ccco1 | -1% | -79% | 2% | 6% | -3%
CCCCNC(=O)COC(=O)c1cc2c(C)nn(-c3ccccc3)c2s1 | 1%[0.369 µM] | -2% | 6% | -2% | 5µM*
Cc1c(Cl)cccc1NC(=O)CSc1nc2ncccc2o1 | nt | -3%[10.9 µM] | 0% | nt | nt
CCN(CC)c1ccc(-c2nn3c(-c4n[nH]c5c4CCC5)nnc3s2)cc1 | 2%[0.369 µM] | -24% | ? | -2% | ?
c1ccc(Cn2c(-c3cccs3)nc3nc4ccccc4nc32)cc1 | -3%[57.5 µM] | -4% | 1% | 2% | 6%
COc1ccc(Oc2ncc3nc(-c4ccc(F)cc4)c(=O)n(Cc4cccs4)c3n2)cc1 | 3% | -14% | 3%[11.4 µM] | 8%[9.22 µM] | 13µM*
c1ccc2c(c1)CCN(c1nc3ccccc3n3cnnc13)C2 | -1% | -18% | ? | 2% | 0.4µM*
CCCCCn1c(=NC(C)=O)c(C#N)cc2c(=O)n3cccc(C)c3nc21 | 5%[0.369 µM] | -6% | 2% | 2% | 4µM*
COCc1cc(C)nc(SCC(=O)Nc2cccc3cccnc23)c1C#N | 0% | -11% | 1% | nt | 10µM*
Cc1cccc(NC(=O)CCNS(=O)(=O)c2ccc3c(c2)CCCC(=O)N3)c1C | nt | 4%[10.9 µM] | ? | nt | nt
COc1ccc(CNc2nc(-c3ccccc3OC)nc3ccccc23)c(OC)c1 | 0% | nt | 0%[11.4 µM] | ? | 10µM*
COc1ccccc1C(=O)Nc1cccc(-c2cn3ccsc3n2)c1 | -1% | -13% | ? | 2% | 3.2µM*
O=C(c1ccccc1)c1nc[nH]c1C(=O)Nc1ccccc1 | -1% | -7% | ? | 4% | 10µM*
